Source: PubChem BioAssay (National Center for Advancing Translational Sciences (NCATS))
VACV mCherry inh – inhibitors of vaccinia virus infection (mCherry reporter signal) | Vaccinia virus mCherry reporter infection, fluorescence | Potency, µM (series often up to 36.5 µM), actives largely listed as inhibitors | 310,000 tested, 0.63% active | AID 720579; calls by dose curve; tested in A549 cells; note: nearly all actives have a fitted effect of over 35% in size
HCV inh – blocks hepatitis C virus. Huh7.5.1 HCVcc-Cre infection, luciferase reporter, 44 h. Potency, µM (titrated, usually from 41.8 µM), hits mostly inhibitors. 340,000 tested, 3.4% active. AID 651820
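1,000 cells/well; 4 h culture; + compound; + HCVcc-Cre (~0.5 moi); 44 h; luciferase substrate, RT 15 min; read 15 sec.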
VACV Venus inh – inhibitors of vaccinia virus (Venus reporter) | AID 720580 | Vaccinia virus Venus reporter expression, fluorescence | 330,000 tested, 0.46% active | Potency, µM (doses to about 36.5 µM), most hits filed as inhibitors; calls by dose curve; tested in A549 cells; note: nearly all actives have a fitted effect of over 30% in size
HCV inh confirm – HCV inhibition, cherry-pick confirmation; 640 tested, 78% active; shares compounds with HCV inh; Potency, µM (series often up to 41.8 µM), most hits filed as inhibitors; HCVcc-Cre infectious virus cell assay, luciferase, inhibition; AID 720575; note: nearly all actives have a fitted effect of over 80% in size
HCV cytotox – toxic to HCV host cells, flagging false HCV inhibitors; shares compounds with HCV inh; HCV host cell line cytotoxicity counterscreen; Potency, µM (top dose mostly 41.8 µM), actives largely listed as inhibitors; 640 tested, 22% active; AID 720576;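 note: 44 h compound exposure; nearly all actives have a fitted effect of over 55% in size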
Of the large screens only hits and unclear results are named; the others gave an inactive call (follow-up assays come after a bar, where shown). A selection: hits, their analogues and other compounds. The true share with any hit is near 3.3%. Unless noted, calls come from the whole dose curve; as a rule, active = well fitted curve in the direction sought with a large enough effect; inconclusive = small, poorly fitted or top-dose-only effect, or another doubt; inactive = no such curve, though single readings can be large; an effect the other way counts as inactive or inconclusive.

CCCc1ccc(C2C3=C(CC(C)(C)CC3=O)NC3=C2C(=O)c2ccccc23)cc1 (stereo not given)	HCV inh 2.24µM, VACV Venus inh inconclusive | HCV inh confirm 11.2µM | HCV cytotox inconclusive
Cc1ccc(NC(=O)CCC2CC(C)(C)OC2=O)cc1 (stereo not given)	HCV inh 3.98µM | HCV inh confirm inactive | HCV cytotox inactive
CCOC(=O)C1CCCN(S(=O)(=O)c2ccc(C)cc2)C1 (stereo not given)	none
C=C1NN(CC2CC2)C(=O)N1c1ccc(OCc2ccccc2)cc1	none (no result: HCV inh)
CCC(=O)N1CCc2cc(Br)cc(S(=O)(=O)N3CCCC(C(=O)Nc4cccc(F)c4)C3)c21 (stereo not given)	none (no result: HCV inh)
COc1ccc(S(=O)(=O)NCC(=O)N(CC(=O)NCc2ccco2)Cc2ccc(F)cc2)cc1	HCV inh inconclusive
COc1cccc(CNC(=O)CS(=O)(=O)Cc2nc(-c3ccc(C)cc3)oc2C)c1OC	HCV inh inconclusive, VACV Venus inh inconclusive
COCCNC(=O)/C(C#N)=C/c1c(N2CCN(C)CC2)nc2ccccn2c1=O	none (no result: VACV mCherry inh, VACV Venus inh)
CCN(c1ccccc1)S(=O)(=O)c1ccc(OC)c(OC)c1	none (no result: VACV mCherry inh, VACV Venus inh)
COc1ccc(/C=N/Nc2nc(-c3cccc(S(=O)(=O)N4CCCC4)c3)cs2)c(OC)c1	VACV mCherry inh inconclusive, HCV inh 3.98µM, VACV Venus inh inconclusive | HCV inh confirm 9.95µM | HCV cytotox inactive
Cn1c(SCc2ccc(F)cc2Cl)nc2ccccc2c1=O	HCV inh inconclusive | HCV inh confirm 6.28µM | HCV cytotox 14.1µM
COc1cc(OC)cc(-c2c(-c3cccs3)c3cc(-c4ccc5[nH]ccc5c4)ccc3n2C)c1	VACV mCherry inh inconclusive, HCV inh 11.2µM | HCV inh confirm 14.1µM | HCV cytotox inactive
Oc1ccccc1C1=NN(c2ccccc2)C(c2ccc(F)cc2)C1 (stereo not given)	none
CCOC(=O)c1cc2n(c1/N=C/N(C)C)-c1ccccc1C2=O	HCV inh inconclusive | HCV inh confirm inconclusive | HCV cytotox inactive
COc1cc(CCC(O)CC(=O)CCc2ccccc2)ccc1O (stereo not given)	HCV inh 1.12µM | HCV inh confirm inactive | HCV cytotox inactive
CCCCOc1nnc(-c2ccc(OCC)cc2)c2ccccc12	none (no result: HCV inh)
COc1ccc(-c2cc(C)no2)cc1S(=O)(=O)NCCc1ccco1	none
CC(C)(C)NC(=O)CSc1nc2ccc(Nc3nc(N4CCOCC4)nc(N4CCOCC4)n3)cc2s1	none (no result: VACV mCherry inh, VACV Venus inh)
C=CCNC(=O)c1ccc(Cn2c(=S)[nH]c3cc4c(cc3c2=O)OCO4)cc1	HCV inh inconclusive (no result: VACV mCherry inh, VACV Venus inh) | HCV inh confirm 2.5µM | HCV cytotox inactive
CCNC(=S)/N=C(\N)Nc1nc(C)c2cc(C)ccc2n1	VACV mCherry inh inconclusive, HCV inh 3.16µM, VACV Venus inh inconclusive | HCV inh confirm inconclusive | HCV cytotox inactive
CN(C)CCCN(C(=O)c1ccc([N+](=O)[O-])s1)c1nc2cc3c(cc2s1)OCCO3	none (no result: VACV mCherry inh, VACV Venus inh)
C=CCSc1nc(N)c(C(=O)Nc2ccccc2OC)cc1C(=O)Nc1ccccc1	none
COc1cc(CNC(=O)c2cc(-c3cc(F)ccc3OC(C)C)n[nH]2)cc(OC)c1	none (no result: HCV inh)
CCn1c2c(c(=N)c3ccccc31)CCC2	HCV inh 8.91µM | HCV inh confirm 25µM | HCV cytotox inconclusive
CN(CCc1ccccc1)C(C(=O)Nc1ccc2c(c1)OCCO2)C1CC1 (stereo not given)	none (no result: HCV inh)
Cc1cccc(-n2c(SCC(=O)N3CCC(C(=O)O)CC3)nc3ccccc3c2=O)c1C	HCV inh inconclusive
O=C1/C(=C/c2cccnc2)Oc2cc(OS(=O)(=O)c3ccc(F)cc3)ccc21	HCV inh 4.47µM (no result: VACV mCherry inh, VACV Venus inh) | HCV inh confirm 25µM | HCV cytotox inactive
COc1ccc(-c2cc(-c3ccccc3O)[nH]n2)cc1	none (no result: VACV mCherry inh)
COC(=O)C[C@]1(C(=O)OC)CN(C#N)N(c2ccc(Cl)cc2)C12c1ccccc1-c1ccccc12	VACV mCherry inh 11.2µM, HCV inh 5.62µM, VACV Venus inh inconclusive | HCV inh confirm 3.15µM | HCV cytotox 7.91µM
O=C(Nc1ccc(CN2CCS(=O)(=O)CC2)cc1)c1ccc(C(F)(F)F)cc1	HCV inh 5.62µM | HCV inh confirm 4.99µM | HCV cytotox 12.5µM
CC1Cc2c([nH]c3ccccc23)C2c3ccccc3CN12 (stereo not given)	none
CCOC(=O)c1cc2c(ccc3nc(C)c(C)c32)[nH]c1C	HCV inh 3.16µM (no result: VACV mCherry inh, VACV Venus inh) | HCV inh confirm 12.5µM | HCV cytotox inactive
CCCCn1c(=N)n(CC(O)COc2cccc(C)c2)c2ccccc21 (stereo not given)	HCV inh 8.91µM (no result: VACV mCherry inh, VACV Venus inh) | HCV inh confirm 14.1µM | HCV cytotox inconclusive
Cc1csc(NC(=O)c2ccccc2O)n1	none (no result: VACV mCherry inh)
Cc1ccc(C(=O)CSC2=C(C#N)C(c3ccco3)C3=C(CC(C)(C)CC3=O)N2)cc1 (stereo not given)	VACV mCherry inh inconclusive, HCV inh inconclusive
Cc1cc(C)nc(NC(N)=NC(C)c2ccccc2)n1 (stereo not given)	VACV mCherry inh inconclusive, VACV Venus inh inconclusive
COc1ccc(NC(=O)CN(C)C(=O)c2cc(S(=O)(=O)N(C)C)ccc2N2CCCC2)cc1	none
COc1ccc(-c2noc(N3CCN(c4cccc(Cl)c4)CC3)n2)cc1OC	none (no result: HCV inh)
Cc1ccc(OCC(=O)Nc2ccc(O)c(-c3nc4cc(C)c(C)cc4o3)c2)cc1	none (no result: HCV inh)
Cc1noc(C)c1CSCC(=O)N(CC(C)C)c1c(N)n(Cc2ccccc2)c(=O)[nH]c1=O	none
COc1cccc(C(C(=O)NC2CCCC2)N(C(=O)c2ccco2)c2ccc(C(C)=O)cc2)c1OC (stereo not given)	none
c1ccc(-c2nn(-c3ccccc3)[n+](-c3ccccc3)n2)cc1	HCV inh 3.16µM | HCV inh confirm 25µM | HCV cytotox inconclusive
COc1ccc(CC(=O)Nc2c(C(=O)N3CCN(c4ccccc4F)CC3)oc3ccccc23)cc1OC	VACV mCherry inh inconclusive (no result: HCV inh)
CC(C)(CNC(=O)c1cnn(-c2nccc(-c3cccs3)n2)c1C1CC1)N1CCOCC1	none (no result: HCV inh)
Cc1ccc(S(=O)(=O)N(C)c2ccc(C(=O)Nc3cccc(C)n3)cc2)cc1	HCV inh inconclusive
CC1CCCC(NC(=O)C2N(CCCN3CCCC3)C(=O)C3C(C(=O)Nc4cccc(Cl)c4)C4C=CC32O4)C1C (stereo not given)	none
COc1ccc(OC)c(-c2csc(NC(=O)CSCC(=O)Nc3cc(C)on3)n2)c1	none (no result: VACV mCherry inh, VACV Venus inh)
Oc1ccc(Nc2nc(-c3cccnc3)cs2)cc1	VACV mCherry inh inconclusive, VACV Venus inh inconclusive
CCOc1cc(CNC(C)(C)C)ccc1OCC(=O)Nc1cccc(C(F)(F)F)c1	HCV inh inconclusive | HCV inh confirm 3.15µM | HCV cytotox inactive
O=[N+]([O-])c1cccc2ccc(/C=C/c3ccc(F)cc3)nc12	VACV mCherry inh inconclusive, HCV inh 1µM | HCV inh confirm 3.15µM | HCV cytotox inactive
C=C(C)COc1ccc(-c2nc(N)ncc2Oc2ccccc2OCC)c(O)c1	HCV inh 4.47µM, VACV Venus inh inconclusive (no result: VACV mCherry inh) | HCV inh confirm 25µM | HCV cytotox inactive
COc1ccc(C)cc1N(C(=O)c1snc(C(N)=O)c1N)C(C(=O)NC1CCCC1)c1ccc(F)cc1 (stereo not given)	HCV inh inconclusive
O=C(Nc1cccc(Cl)c1)NC1CCS(=O)(=O)C1 (stereo not given)	none
COC(=O)c1scc(-c2ccccc2)c1S(=O)(=O)Nc1cccc(C)c1C	none (no result: HCV inh)
CC(C)(C)c1ccc(C(=O)Nc2cccnc2)cc1	none (no result: VACV mCherry inh, VACV Venus inh)
CC12CCC(=O)N1C(C(=O)Nc1nc(-c3ccc(F)cc3)cs1)CS2 (stereo not given)	none
Cc1cc(SCC(=O)c2ccccc2)n2ncc(-c3ccccc3)c2n1	HCV inh inconclusive (no result: VACV mCherry inh, VACV Venus inh) | HCV inh confirm inconclusive | HCV cytotox inactive
N#Cc1ccc(C(=O)OCC(=O)N2CCOCC2)cc1	none
CCOc1ccccc1C(=O)NCC(=O)N1CCN(Cc2ccc3c(c2)OCO3)CC1	none (no result: VACV mCherry inh, VACV Venus inh)
